Entries with a potency or affinity are not part of this list. Results filed as inconclusive are left out. Active and inactive are the calls of the source.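 The calls were made as follows: active = raises choline transporter activity at one or more tested doses and gives a fitted dose-response curve; inconclusive = no clear call, values can overlap the other calls; inactive = no choline transporter activation at any dose, or no curve.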
Each molecule was assayed against High affinity choline transporter 1 (Homo sapiens) (UniProt Q9GZV3) (assay: CHT activators, dose response, cell-based, 10-point CRC, membrane potential dye (AID 602376)). Conditions: HEK293-CHT, choline-induced membrane potential dye, cells express CHT LV-AA mutant; series mostly up to 67 µM.
Chain of High affinity choline transporter 1 (Homo sapiens) (Q9GZV3 whole entry, looked up): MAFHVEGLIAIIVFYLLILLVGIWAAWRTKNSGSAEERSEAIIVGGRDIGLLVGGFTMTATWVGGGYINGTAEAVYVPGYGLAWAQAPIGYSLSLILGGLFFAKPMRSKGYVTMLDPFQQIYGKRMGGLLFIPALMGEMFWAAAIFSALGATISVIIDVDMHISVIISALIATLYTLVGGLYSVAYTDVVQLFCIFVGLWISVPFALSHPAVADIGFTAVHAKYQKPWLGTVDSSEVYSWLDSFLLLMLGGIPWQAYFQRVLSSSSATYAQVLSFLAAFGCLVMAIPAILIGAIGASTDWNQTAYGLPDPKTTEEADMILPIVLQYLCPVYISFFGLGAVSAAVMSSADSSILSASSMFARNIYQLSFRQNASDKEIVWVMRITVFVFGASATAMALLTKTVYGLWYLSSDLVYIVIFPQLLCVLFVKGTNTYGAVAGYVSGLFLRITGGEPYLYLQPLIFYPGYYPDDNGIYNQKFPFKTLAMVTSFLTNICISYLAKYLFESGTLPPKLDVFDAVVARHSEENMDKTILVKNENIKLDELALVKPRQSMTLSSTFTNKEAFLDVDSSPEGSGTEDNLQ

outcome, inactive:
CC1Cc2cc(S(=O)(=O)N3CCN(c4ccccc4F)CC3)ccc2N1C(=O)C1CC1 (configuration not stated), CCN1CCc2nc(NC(=O)C(c3ccccc3)c3ccccc3)sc2C1, CC(C)(C)n1nnnc1C(c1cccnc1)N1CCN(c2cccc(C(F)(F)F)c2)CC1 (configuration not stated), CC(C)CN(C(=O)CSc1nnc(-c2cccs2)n1N)c1c(N)n(Cc2ccccc2)c(=O)[nH]c1=O, NCCCC[C@H]1CN=C(N)N1CCCCC1CCCCC1, O=C(COC(=O)c1c2c(nc3ccccc13)CCCCC2)NCc1ccc2c(c1)OCO2, Cc1ccnc2nc(C(=O)Nc3nccs3)nn12, COc1ccc(N2CCN(c3oc(COc4ccccc4)nc3C#N)CC2)cc1, CC(C)CCOC(=O)/C(=C/c1ccco1)NC(=O)/C=C/c1ccccc1, Cc1ccc(Cl)cc1N1CCN(C(=O)C2CCC(=O)N(C3CCCCCC3)C2)CC1 (configuration not stated), CCC(=O)N1CCN(c2ccccc2NC(=O)c2ccc([N+](=O)[O-])o2)CC1, Cc1cccc2nc(-c3cccnc3)c(NCCC(C)C)n12, Cn1c(=O)c(=O)n(C)c2cc(S(=O)(=O)N3CCC(N4CCCCC4)CC3)ccc21, O=C(COc1ccccc1)NCC(c1ccco1)N1CCN(c2ccccc2)CC1 (configuration not stated), CCCCC(c1nnnn1C1CCCC1)N1CCN(C2CCCC2)CC1 (configuration not stated), CN1CCN(CCCn2cnc3c(=O)oc4ccccc4c32)CC1, CCOC(=O)c1c(C)nc2ccccc2c1-c1ccccc1
